{"source": "PubChem BioAssay (NCI)", "note": "This is part of a sample that, as a whole, favours compounds with a hit. Of some 83,000 tested, about 20% had one in any assay.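 Plates (96-well) were seeded with cells, treated with compound at one concentration, and incubated for 48 hours before percent growth was determined.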 Unmarked numbers belong to inactive results. Active and inactive are the calls of the source.", "data": [{"tested_on": "SR leukemia", "assay": "NCI-60 one-dose screen, 48 h (100 = growth as untreated, 0 = no growth, -100 = all killed)", "settings": "10 µM unless noted", "procedure": "Growth inhibition of the SR human tumor cell line is measured as a screen for anti-cancer activity. Cells are grown in 96 well plates and exposed to the test compound for 48 hours. Compounds are tested at a single concentration, which is 10^-5 M for most compounds. The reported endpoint is percent growth (GI% or GIPRCNT), where numbers from 0 - 100% represent growth inhibition, and numbers from -100% - 0 represent cell death. For example, a value of 40 represents 60% growth inhibition. A value of 0 means no net growth occurred over the course of the experiment. A value of -40 indicates 40% of cells at the beginning of the experiment died by the end of the experiment. A value of -100 means all cells are dead at the end of the experiment.\nNCI-60 Human Tumor Cell Lines Screen was performed using the standard one-dose NCI protocol, which is described in more detail at https://dtp.cancer.gov/discovery_development/nci-60/default.htm.\nCompounds with GIPRCNT values below 10 were considered active. Activity score was based on GIPRCNT using the following formula: […]\nScore is 0 for GIPRCNT values of 100 or above, 50 for GIPRCNT values of 0, and 100 for GIPRCNT values of -100.", "values": [{"smiles": "COc1ccc(NC(=O)COCCOCCNC[C@@H]2C(=O)O[C@H]3[C@H]2CC/C(COC(=O)OC/C2=C/CC[C@@]4(C)O[C@H]4[C@H]4OC(=O)[C@@H](CN(C)C)[C@@H]4CC2)=C\\CC[C@@]2(C)O[C@@H]32)c(O)c1C(N)=O", "growth": "0.464% (active)"}, {"smiles": "C=CCOc1ccc(/C(Cl)=N/N=C(\\Cl)c2cc(OC)c(OC)c(OC)c2)cc1", "growth": "17%"}, {"smiles": "CC(C)CCC[C@@H](C)[C@H]1CC[C@H]2[C@@H]3CC=C4N(c5ccccc5)C(=O)CC[C@]4(C)[C@H]3CC[C@]12C", "growth": "92.4%"}, {"smiles": "C=C1C(=O)O[C@H]2[C@H]1CC/C(COC(=O)c1cccc3ccccc13)=C\\CC[C@@]1(C)O[C@@H]21", "growth": "-31.4% (active)"}, {"smiles": "CN(C)c1ccc(/C=N/n2c(-c3cc(F)c(Cl)cc3Cl)nn(CN3CCOCC3)c2=S)cc1", "growth": "83.6%"}, {"smiles": "Cc1cc2c(cc1C)N(C(=O)CCl)CCN2C(=O)CCl", "growth": "-13.6% (active)"}, {"smiles": "Fc1ccc(Nc2ncnc3ccc(-c4cn[nH]c4)cc23)cc1Cl", "growth": "0.823% (active)"}, {"smiles": "Nc1nccc2c1ccn2-c1ccc(NC(=O)c2ccc(N3CCOCC3)c(C(F)(F)F)c2)cc1", "growth": "14.9%"}, {"smiles": "CC(=O)n1cc(/C=C2\\N=C(c3ccc(Cl)cc3)N(c3ccc(S(=O)(=O)Nc4nccs4)cc3)C2=O)c2ccccc21", "growth": "61.3%"}, {"smiles": "Nc1ncc(-c2ccc3ncnc(Nc4ccc(F)c(Cl)c4)c3c2)cn1", "growth": "-35.1% (active)"}, {"smiles": "O=C(/C=C/c1ccccc1)Oc1ccc(/C=C/c2cc(OC(=O)/C=C/c3ccccc3)cc(OC(=O)/C=C/c3ccccc3)c2)cc1", "growth": "92%"}, {"smiles": "O=C(Nc1ccc(-n2ccc3c(NC(=O)c4ccccc4)ncnc32)cc1)Nc1ccc(Cl)c(Cl)c1", "growth": "-6.07% (active)"}, {"smiles": "COc1ccc(C(=O)NC(=O)Nc2ccc3c(c2)NC(=O)/C3=C\\c2[nH]c(C)c(C(=O)O)c2C)c(F)c1", "growth": "58.2%"}, {"smiles": "Nc1nccc(=S)[nH]1", "growth": "87.1%"}, {"smiles": "CSc1ccc(C(=O)C[n+]2cccc(C)c2)cc1", "growth": "106%"}, {"smiles": "O=C(C[n+]1ccccc1Cl)c1ccc2c(c1)CCCC2", "growth": "59.8%"}, {"smiles": "O=C(Nc1cccc(-n2ccc3c(NC(=O)c4ccccc4)ncnc32)c1)Nc1ccc(Cl)c(C(F)(F)F)c1", "growth": "17.7%"}, {"smiles": "Cc1ccc[n+](CC(=O)c2cccc3ccccc23)c1", "growth": "112%"}, {"smiles": "O=c1c2ccccc2sc2c(N3CCCC3)nc3ccccc3c12", "growth": "81.5%"}, {"smiles": "COc1cc2c(cc1OC)-c1c(oc3c4c(ccc3c1=O)OC(C)(C)C=C4)CO2", "growth": "42.6%"}, {"smiles": "O=C(Nc1cccc([N+](=O)[O-])c1)Nc1cccc([N+](=O)[O-])c1", "growth": "38.2%"}, {"smiles": "FC(F)(F)c1cn(CCN2CCOCC2)c2ncnc(Cl)c12", "growth": "-40.3% (active)"}, {"smiles": "Cc1c(F)cccc1NC(=O)c1sc2nc3c(cc2c1N)CCCCC3", "growth": "16.8%"}, {"smiles": "O=c1nc(N2CCOCC2)oc2c(-c3cccc4ccccc34)cccc12", "growth": "72.9%"}, {"smiles": "O=C(O)c1ccc(-n2cc(/C=N/Nc3ccc(Cl)cc3)c(-c3ccc(F)c(F)c3)n2)cc1", "growth": "68.9%"}, {"smiles": "CCC1S/C(=N\\N=C(/C)c2ccco2)N(c2ccccc2)C1=O", "note": "(stereo not given)", "growth": "92.4%"}, {"smiles": "Cc1cn(-c2cc(C(=O)Nc3cccc(-n4ccc5c(NC(=O)c6ccccc6)nccc54)c3)cc(C(F)(F)F)c2)cn1", "growth": "-24.9% (active)"}, {"smiles": "C=C1C(=O)O[C@H]2[C@H]1CC/C(CNC(=O)/C1=C/CC[C@@]3(C)O[C@H]3[C@H]3OC(=O)C(=C)[C@@H]3CC1)=C\\CC[C@@]1(C)O[C@@H]21", "growth": "92.4%"}, {"smiles": "CCNC(=O)Oc1ccc(/C(=C(/CC)Cc2ccccc2)c2ccc(OCCN3CCOCC3)cc2)cc1", "growth": "29.2%"}, {"smiles": "CN[C@@H](CCCNC(N)=NC/C=C(/C)CCC=C(C)C)C(=O)N(C)[C@@H](CCCNC(N)=NCC=C(C)C)C(=O)N[C@H](C)[C@H](OS(=O)(=O)O)c1ccc(OS(=O)(=O)O)c(COS(=O)(=O)O)c1", "growth": "114%"}, {"smiles": "COc1cc([C@@H]2c3cc4c(cc3C(OC3O[C@@H]5COC(C)O[C@H]5[C@H](O)[C@H]3O)C3COC(=O)[C@@H]32)OCO4)cc(OC)c1O", "note": "(stereo not given in full)", "growth": "-3.83% (active)"}, {"smiles": "CCc1ccc(C2=C/C(=C/c3ccc(Cl)cc3)C(=O)N2CCc2ccc(S(N)(=O)=O)cc2)cc1", "growth": "6.7% (active)"}, {"smiles": "COc1cc(NC(C)CCCN2C(=O)c3ccccc3C2=O)c2ncccc2c1OC", "note": "(stereo not given)", "growth": "35.4%"}, {"smiles": "COc1cc(-c2nc(SCC(=O)Nc3ccc(C(C)=O)cc3)[nH]c(=O)c2C#N)cc(OC)c1OC", "growth": "7.62% (active)"}, {"smiles": "COc1cc(Nc2ncccc2C(=O)Nc2nc3ccc(F)cc3s2)cc(OC)c1OC", "growth": "104%"}, {"smiles": "C/C(=N/NC(=O)Cn1c2ccccc2c2ccncc21)c1cccs1", "growth": "83.3%"}, {"smiles": "Cc1cc(C)c(O)c(C(=O)CC(Br)C(=O)O)c1", "note": "(stereo not given)", "growth": "78.3%"}, {"smiles": "OC[C@@H](O)C(O[C@@H]1O[C@H](CO)[C@H](O)[C@H](O)[C@H]1O)[C@H](O)[C@@H](O)CO", "note": "(stereo not given in full)", "growth": "87.4%"}, {"smiles": "O=C(Nc1ccc(-n2cc(-c3ccncc3)c(-c3ccc(O)c(Cl)c3)n2)cc1)Nc1cccc(Cl)c1Cl", "growth": "74%"}, {"smiles": "O=C(Nc1ccc(-n2cc(-c3ccncc3)c(-c3ccc(O)c(Cl)c3)n2)cc1)Nc1cc(C(F)(F)F)cc(C(F)(F)F)c1", "growth": "69.7%"}]}]}
